The record followed here is PubChem BioAssay (NCI).

Test systems include SR leukemia; RPMI-8226 leukemia; OVCAR-8 ovarian; OVCAR-5 ovarian; OVCAR-4 ovarian; SK-OV-3 ovarian; IGROV1 ovarian; OVCAR-3 ovarian; HS 578T breast; NCI/ADR-RES ovarian; T-47D breast; BT-549 breast; MDA-MB-435 melanoma; SW-620 colon; MCF7 breast; HCT-116 colon; HCC-2998 colon; KM12 colon; MDA-MB-468 breast.
What all share (assay): NCI-60 one-dose screen, 48 h (100 = growth as untreated, 0 = no growth, -100 = all killed)
What all share (conditions): 10 µM unless noted

The panel holds about 83,000 compounds, 20% with a hit somewhere; the sample as a whole holds those more often.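 In brief: 96-well plates, 48 h treatment, single concentration, percent growth endpoint.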 Values without a mark were called inactive. Calls of active or inactive are those of the source. The calls were made as follows: active = growth percent below 10; inactive = the rest.

For the compound `Cc1cn(-c2cc(NC(=O)c3ccc(C)c(-n4cc(-c5cnc6cccnn56)nn4)c3)cc(C(F)(F)F)c2)cn1`, the growth with SR leukemia was 23.2%; in the experiment on RPMI-8226 leukemia, 53.9%; with OVCAR-8 ovarian it was 92.4%; in the experiment on OVCAR-5 ovarian it was 58.3%; in the experiment on OVCAR-4 ovarian, 100%; in the experiment on SK-OV-3 ovarian it was 124%. Moreover, the growth is 88.7% in the experiment with IGROV1 ovarian; 124% with OVCAR-3 ovarian; 108% with HS 578T breast; 94.5% in the experiment with NCI/ADR-RES ovarian; 94.6% in the experiment with T-47D breast; 158% with BT-549 breast. Moreover, the growth was 57.7% in the experiment on MDA-MB-435 melanoma; 84.9% in the experiment on SW-620 colon; 98.6% with MCF7 breast; 53.2% in the experiment with HCT-116 colon; 82.2% with HCC-2998 colon; 54.9% in the experiment on KM12 colon. For the same compound, the growth in the experiment on MDA-MB-468 breast was 99.1%.

For the compound `Cc1[nH]nc2ccc3nc(-c4cnn(CCO)c4)c4c(c3c12)CCCC4`, the growth with SR leukemia was 13.8%; with RPMI-8226 leukemia, 33.8%; in the experiment on OVCAR-8 ovarian, 48.7%; with OVCAR-5 ovarian, 90.4%; with OVCAR-4 ovarian it was 63.1%; in the experiment with SK-OV-3 ovarian, 9.64% (active). Besides, the growth was 44.5% in the experiment with IGROV1 ovarian; 90.2% with OVCAR-3 ovarian; -2.52% (active) in the experiment with HS 578T breast; 73.5% in the experiment on NCI/ADR-RES ovarian; 34.5% in the experiment with T-47D breast; 46.3% in the experiment on BT-549 breast. For the same compound, the growth in the experiment on MDA-MB-435 melanoma was 18.7%; in the experiment with SW-620 colon, 29%; in the experiment with MCF7 breast, 52.6%; in the experiment on HCT-116 colon, 33.8%; in the experiment on HCC-2998 colon, 45.6%; with KM12 colon it was 18.8%. Moreover, the growth in the experiment on MDA-MB-468 breast is -0.783% (active).

Take `O=C(CSc1nnc(-c2ccc(-c3nc4ccccc4[nH]3)cc2)o1)Nc1ccc(Cl)cc1`: the growth with SR leukemia was 2.31% (active); with RPMI-8226 leukemia, 7.96% (active); with OVCAR-8 ovarian it was -18% (active); with OVCAR-5 ovarian, 47.1%; in the experiment on OVCAR-4 ovarian, 45.1%; in the experiment with SK-OV-3 ovarian, 83.1%. Further, the growth was 44.4% in the experiment on IGROV1 ovarian; 20.8% in the experiment with OVCAR-3 ovarian; 63.1% in the experiment on HS 578T breast; 30% in the experiment on NCI/ADR-RES ovarian; 23.8% in the experiment with T-47D breast; -0.131% (active) in the experiment with BT-549 breast. Further, the growth in the experiment on MDA-MB-435 melanoma is 18.4%; with SW-620 colon it was -50.5% (active); in the experiment on MCF7 breast it was 7.43% (active); with HCT-116 colon, 7.32% (active); in the experiment on HCC-2998 colon, 59.6%; with KM12 colon, 22.9%. Besides, the growth with MDA-MB-468 breast was 54.8%.

Turning to `COc1ccc2[nH]c(O)c(N=Nc3nc(-c4ccc(C#N)cc4)cs3)c2c1`, the growth with SR leukemia was 17.4%; with RPMI-8226 leukemia it was 34.9%; in the experiment on OVCAR-8 ovarian, 58.2%; in the experiment on OVCAR-5 ovarian it was 94.1%; in the experiment on OVCAR-4 ovarian, -46.8% (active); in the experiment with SK-OV-3 ovarian, 104%. The growth is 77.6% with IGROV1 ovarian; 8.62% (active) in the experiment with OVCAR-3 ovarian; 36.5% with HS 578T breast; 63.1% with NCI/ADR-RES ovarian; 54.7% with T-47D breast; 63.2% in the experiment with BT-549 breast. Also, the growth in the experiment with MDA-MB-435 melanoma is 67.3%; in the experiment on SW-620 colon it was 63.3%; in the experiment with MCF7 breast, 69.8%; with HCT-116 colon, 31.8%; with HCC-2998 colon, 90.8%; with KM12 colon, 78.4%. Also, the growth in the experiment with MDA-MB-468 breast is 77.5%.

Regarding `COc1c(F)ccc(C(=O)Nc2ccc3nc(NC(=O)C4CCCN(S(=O)(=O)c5ccc(C(C)(C)C)cc5)C4)sc3c2)c1F` (stereo not drawn), the growth with SR leukemia is 17.3%; in the experiment with RPMI-8226 leukemia it was 44.3%; with OVCAR-8 ovarian it was 84.9%; in the experiment with OVCAR-5 ovarian, 81.3%; in the experiment with OVCAR-4 ovarian, 54%; in the experiment on SK-OV-3 ovarian, 80.8%. Also, the growth in the experiment on IGROV1 ovarian is 55.5%; with OVCAR-3 ovarian, 83.9%; with HS 578T breast it was 58.2%; in the experiment on NCI/ADR-RES ovarian it was 67.6%; in the experiment with T-47D breast, 42.5%; with BT-549 breast, 60.4%. For the same compound, the growth in the experiment on MDA-MB-435 melanoma was 76.7%; in the experiment on SW-620 colon, 88.5%; with MCF7 breast it was 41.5%; in the experiment with HCT-116 colon it was 58.3%; in the experiment on HCC-2998 colon, 84.8%; in the experiment on KM12 colon, 68.4%. For the same compound, the growth in the experiment on MDA-MB-468 breast is 86.7%.

`COc1c(B(O)O)cc(F)cc1-c1nc2c(F)cc3[nH]ncc3c2c2c1CCCC2`: the growth was 33% in the experiment with SR leukemia; -5.25% (active) in the experiment on RPMI-8226 leukemia; 10.2% with OVCAR-8 ovarian; 15.9% in the experiment on OVCAR-5 ovarian; 39.4% in the experiment on OVCAR-4 ovarian; 25.1% in the experiment with SK-OV-3 ovarian. Also, the growth was 14.6% in the experiment on IGROV1 ovarian; 18.6% with OVCAR-3 ovarian; 11.4% in the experiment with HS 578T breast; 17.4% in the experiment on NCI/ADR-RES ovarian; 33.7% in the experiment on T-47D breast; -62.2% (active) with BT-549 breast. The growth was 31% in the experiment on MDA-MB-435 melanoma; 0.792% (active) in the experiment with SW-620 colon; -2.86% (active) in the experiment with MCF7 breast; 4.76% (active) in the experiment with HCT-116 colon; 20.1% in the experiment on HCC-2998 colon; 7.55% (active) in the experiment with KM12 colon. In addition, the growth in the experiment with MDA-MB-468 breast is -11% (active).

For `NC(=O)c1ccc(-c2ccc3ncnc(N4CCc5cc(F)c(Cl)cc54)c3c2)cn1`, the growth in the experiment with SR leukemia is 15.2%; with RPMI-8226 leukemia, 48.5%; in the experiment with OVCAR-8 ovarian, 71.1%; with OVCAR-5 ovarian, 73.5%; with OVCAR-4 ovarian, 88.7%; with SK-OV-3 ovarian, 101%. The growth in the experiment with IGROV1 ovarian was 2.18% (active); in the experiment on OVCAR-3 ovarian, 64.8%; in the experiment with HS 578T breast, 55.4%; in the experiment with NCI/ADR-RES ovarian, 74.6%; with T-47D breast it was 28%; in the experiment on BT-549 breast, 61.1%. Besides, the growth with MDA-MB-435 melanoma is 95.9%; in the experiment with SW-620 colon, 94.2%; with MCF7 breast, 37.7%; in the experiment with HCT-116 colon, 63.6%; in the experiment on HCC-2998 colon it was 89.7%; with KM12 colon it was 96.1%. The growth in the experiment on MDA-MB-468 breast was -7.37% (active).
